PKM2 activator: qHTS Assay for Activators of Human Muscle isoform 2 Pyruvate Kinase. hit rate 0.34% among 260,000. Potency, µM (series often up to 57.5 µM), for inactives: top-dose activation, actives largely listed as activators. AID 1631, 2009. purified PKM2, Kinase-Glo ATP luminescence, activation; response scale: 0% is enzyme alone, no compound; further: potency means the concentration at half of the fitted maximal effect; on the % scale 0 is the no-effect control and ±100 the full control effect; nearly all actives have a fitted effect of over 55% in size
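Kinase-Glo luminescence reports ATP generated from ADP (0.1 mM) and PEP (0.5 mM) by purified hPK-M2 after 1 h at room temperature, pH 7.2 imidazole buffer; intermediate enzyme activity allows detecting inhibitors and activators.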
Tb PFK block: qHTS Assay to Find Inhibitors of T. brucei phosphofructokinase | ATP-dependent 6-phosphofructokinase (Trypanosoma brucei brucei), O15648 | T. brucei PFK, ADP-Glo luminescence | Potency, µM (top dose mostly 57.5 µM), for the others: at the highest dose activity, negative = inhibition, hits mostly inhibitors | hit rate 0.17% among 330,000;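 further: potency means the concentration at half of the fitted maximal effect; 0% = uninhibited 1x PFK enzyme wells and -100% = no-enzyme wells; nearly all actives have a fitted effect of over 60% in size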
Target sequence (O15648 whole entry, looked up): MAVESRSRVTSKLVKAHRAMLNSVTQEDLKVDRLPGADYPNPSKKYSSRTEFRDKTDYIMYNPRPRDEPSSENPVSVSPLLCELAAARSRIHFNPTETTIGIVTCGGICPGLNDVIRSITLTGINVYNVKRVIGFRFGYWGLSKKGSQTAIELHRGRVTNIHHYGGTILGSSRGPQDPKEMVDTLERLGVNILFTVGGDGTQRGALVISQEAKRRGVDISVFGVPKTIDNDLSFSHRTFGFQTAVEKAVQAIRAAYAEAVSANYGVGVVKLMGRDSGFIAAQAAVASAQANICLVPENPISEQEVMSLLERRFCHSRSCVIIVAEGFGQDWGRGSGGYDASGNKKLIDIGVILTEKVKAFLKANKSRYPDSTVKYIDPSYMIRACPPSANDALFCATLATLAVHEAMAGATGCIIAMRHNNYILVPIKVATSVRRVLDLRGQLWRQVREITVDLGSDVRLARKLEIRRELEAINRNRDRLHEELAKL
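In TEA buffer at pH 8.0 with 5 mM MgCl2, enzyme (1.25 nM) converted F6P (0.5 mM) and ATP (0.1 mM) for 45 min at room temperature. ADP product was read by luciferase luminescence.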
IL-2 act: qHTS of IL-2 Activators | hit rate 0.065% among 360,000 | activation, % (series mostly up to about 46 µM) | AID 652025, 2013 | IL-2 activation reporter assay, cell-based qHTS; stimulated with anti-CD3/CD4/CD28 beads; in transgenic mouse T cells; in the data active means activation above about 50%; inconclusive means mostly about 30% to 49%; further: 0% is about no effect
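Unstimulated transgenic mouse T cells preincubated 60 min with compound, then stimulated with anti-CD3/anti-CD4-coated beads plus anti-CD28 for 18 h at 37 degrees C. IL-2 response read as EGFP and DsRed fluorescence by plate cytometry.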
TCR act: Activators of T cell receptors: qHTS campaign; Potency, µM (highest dose often 9.22 µM), inactives show at the highest dose activation of IL-2 secretion, most hits filed as activators; 330,000 tested, under 10 active; primary human leukocytes, anti-CD3, IL-2 HTRF, 48 h; AID 504894, 2011; further: % of control where 0% means no effect
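Primary human leukocytes receive a-CD3 beads and test compound and are incubated 48 hr. Secreted IL-2 is then assayed by HTRF, measuring 665nm acceptor emission after 320nm excitation of the europium donor.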
a7 integrin act: qHTS for Activators of Integrin-Mediated Alleviation for Muscular Dystrophy; alpha7betagal myoblasts, beta-gal FDG fluorescence, 48 h; Potency, µM (series often up to 38.3 µM), for the others: top-dose activation, most hits filed as activators; hit rate 0.064% among 350,000; AID 624291, 2012;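 further: potency means the concentration at half of the fitted maximal effect; 100% = response of the positive control SU9516; nearly all actives have a fitted effect of over 60% in size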
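alpha7betagal+/- myoblasts (passage 13, 250/well) treated 48 h at 37C with compounds at 1:260 dilution of DMSO stock. Lysed, then beta-galactosidase activity read as FDG fluorescence (ex 480/em 540) after 30 min, with pre-read for autofluorescence.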
AT treatment: qHTS Assay for Identifying a Potential Treatment of Ataxia-Telangiectasia | F2112 A-T fibroblasts, KAP-1 phosphorylation AlphaLISA; neocarzinostatin DNA damage 30 min before lysis | hit rate 0.19% among 320,000 | Potency, µM (doses to about 57.5 µM), for the others: top-dose activation, usual class: activators; further: potency means the concentration at half of the fitted maximal effect; % of control where 0% means no effect; nearly all actives have a fitted effect of over 45% in size
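hTERT-immortalized A-T patient fibroblasts (F2112), 500 cells/well in OPTI-MEM, 1% FBS, got compounds for 60 min, then NCS for 30 min at 37C. Lysates were then assayed for phospho-KAP-1 by AlphaLISA (anti-pKAP1 donor, anti-KAP1 acceptor beads), 6 hr at 25C.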
Active calls of the source: *; ? = inconclusive; . = no result shown; [ ] = remark or other dose. Rows were chosen to be rich in hits. Some 0.69% of all compounds tested hit in one or more screens of this group. Unless noted, the call rests on the fitted dose curve; in most records, active means well fitted curve in the direction sought with a large enough effect; inconclusive means small, poorly fitted or top-dose-only effect, or another doubt; inactive means no such curve, though single readings can be large; an effect the other way counts as inactive or inconclusive.

SMILES	PKM2 activator	Tb PFK block	IL-2 act	TCR act	a7 integrin act	AT treatment
CS(=O)(=O)N(CC(=O)NC1CCCCC1)Cc1ccc(F)cc1	-2%	-3%	1	9%	21%	3%
O=C(N=c1ccn(-c2nc3ccccc3nc2NS(=O)(=O)c2ccc(Cl)cc2)cc1)c1cccs1	-1%	-3%	244*	-11%	5%	1%
COc1ccc2nc(SCC(=O)Nc3cc(C)on3)c(C#N)cc2c1	.	2%	0	-1%	?	-2%
Cn1ncc(S(=O)(=O)Cc2ccccc2)c(Cl)c1=O	15%	-3%	-1	0%	-21%	16%
COCCCNC(=S)N1CCN(S(=O)(=O)c2ccc(OC)cc2)CC1	0.89µM*	0%	1	-2%	7%	0%
c1ccc(Cn2ncc3c(NCc4ccco4)ncnc32)cc1	14µM*	3%	-3	-1%	-34%	16%
COc1ccc(C2c3ccc(O)cc3Oc3ncn(CC(C)C)c(=N)c32)cc1 (configuration not stated)	-16%	0%	-2	3%	-23%	2.8µM*
COc1cc2nc3c(c([Si](C)(C)C(C)(C)C)c2cc1OC)Cn1c-3cccc1=O	-1%	.	.	.	.	.
CCc1ccc(S(=O)(=O)Nc2ccc(-c3nc4cccnc4s3)cc2)s1	-5%	1%	1	1%	14%	33%
COc1ccc(OC)c(S(=O)(=O)N2CCCCCC2)c1	5%	-1%	0	-2%	-3%	5%
COC(=O)N1C2(C=CC1(C)C(=O)NCc1ccc(N(C)C)cc1)CCCCC2 (configuration not stated)	-1%	.	.	.	.	.
CCOc1ccc2c(c1)sc1nc(C(=O)OC)cc(=O)n12	.	.	0	-1%	-12%	.
Cc1ccc(-c2cc(C(=O)N3CCN(c4ncccn4)CC3)c3cc(Br)ccc3n2)o1	8.9µM*	-22%	-5	-2%	7%	6%
COC(=O)[C@@H]1C[C@H]1[C@@H](NC(C)=O)c1ccccc1	-7%	.	.	.	.	.
O=C(Cn1nc(Br)nc1Br)c1ccccc1	.	1%	-4	5%	5%	-1%
COc1ccc2c(CC(=O)N3CCN(S(=O)(=O)c4cccs4)CC3)coc2c1	22µM*	0%	-2	.	-26%	6%
CC#CCN1c2ccccc2[C@]23C[C@@H](C(=O)OC)N(S(=O)(=O)c4ccc5c(c4)OCCN5C)C2=NC(C(=O)OC)=C(C(=O)OC)[C@H]13	-2%[11.5 µM]	.	.	.	.	.
NC(=O)c1c(NC(=O)c2ccccc2)sc2c1CCN(Cc1ccccc1)C2	2%	5%	317*	1%	-9%	1%
Cc1ccc2nc(-c3cccc(-c4cccc(Cl)c4)c3)c(NCc3ccccc3)n2c1	.	0%	-1	5%	-22%	?
O=[N+]([O-])c1ccccc1/C=C/C=N/n1c(-c2ccccc2F)n[nH]c1=S	-5%	8%	0	1%	-4%	25µM*
Cc1ccc(S(=O)(=O)N2CCc3nc(COc4ccccc4)c4c(c3C2)CO[C@@H](C)C4)cc1	-1%[11.5 µM]	.	.	.	.	.
O=C(c1ccncc1)N1N=C(c2ccc(Br)cc2)CC1c1ccccc1O (configuration not stated)	7.9µM*	8%	0	0%	-27%	-1%
Cc1cccc(N(C(=O)c2csnn2)C(C(=O)NCc2ccccc2)c2cccs2)c1 (configuration not stated)	1%	3%	0	-1%	-23%	1%
CCCCn1c(=O)[nH]c(=O)c2c1nc(-c1ccc(-c3ccccc3Br)o1)n2CC	16µM*	-21%	2	14%	1%	-4%
CN1C[C@@H]2[C@@H]3C(=O)N(C)C(=O)[C@@H]3[C@](C)(C1=O)N2C(=O)c1ccc(Br)cc1	.	.	0	-6%	0%	.
SMILES	PKM2 activator	Tb PFK block	IL-2 act	TCR act	a7 integrin act	AT treatment
COc1ccc(S(=O)(=O)N(NC2=NS(=O)(=O)c3ccccc32)C(=O)C(C)C)cc1	3%	-2%	1	-4%	2.5µM*	1%
N#Cc1c(N)n(CCNC(=O)c2ccccc2)c2nc3ccccc3nc12	18µM*	-4%	1	2%[46.1 µM]	-5%	5%
C=C(C)C(=O)Oc1ccc(N2C(=O)CCC2=O)cc1	-14%	-4%	0	13%	-30%	22µM*
O=C(c1cc(-c2ccccn2)nc2ccc(Br)cc12)N1CCN(S(=O)(=O)c2ccccc2)CC1	25µM*	-5%	0	-9%	15%	4%
COc1ccccc1-c1c(C#N)c(N)nc2c1CCc1ccccc1-2	-10%	4%	-1	4%[46.1 µM]	23%	22µM*
O=C(CN1CCN(S(=O)(=O)c2ccc(F)cc2)CC1)Nc1ccc2c(c1)OCCO2	7%	2%	-1	4%	-36%	-2%
CCOc1cc(Br)c(/C=C2/C(=O)N(C)C(=S)N2CC(=O)OC)cc1OC	1%	-2%	100*	2%	3%	-2%
CCCCc1nc2c(c3c1C[C@H](C)OC3)CN(C(=O)C1CC1)CC2	8%[11.5 µM]	.	.	.	.	.
Cc1[nH]nc(SCC(=O)Nc2cccc(O)c2)c1[N+](=O)[O-]	10µM*	-6%	0	1%	-24%	-7%
COC(=O)CSC1=C(C#N)C(c2ccccc2F)CC(=O)N1 (configuration not stated)	28µM*	23%	1	-2%	-2%	-16%
CCN1CCCC1Cn1c(-c2ccccc2)nc2c(N(CCOC)CCOC)nc(C)nc21 (configuration not stated)	-1%	.	.	.	.	.
CCN1C(=NCCCCO)N[C@@H](c2ccccc2)C(C(=O)OC)=C1C	0%	-2%	.	.	.	1%
CCOC(=O)Cc1csc(NC(=O)CSc2nnc(C)n2C)n1	6%	-5%	1	-14%	4%	0%
CC(=O)OC[C@]12CC[C@H]3[C@@](C)(CC[C@H]4C(C)(C)CCC[C@]34C)[C@@H]1C[C@H](C1=CC(=O)O[C@H]1OC(C)=O)O2	.	-1%	.	.	.	35µM*
CCOC(=O)c1c(-c2ccc(C)o2)csc1NC(=O)CN1CCC(C(N)=O)CC1	20µM*	?	8	-6%	-34%	1%
CN1CCc2nc(SCC(=O)Nc3ccc(OC(F)(F)F)cc3)c(C#N)c(-c3cccs3)c2C1	-11%	?	0	-6%[46.1 µM]	?	-9%
CCN(CC)C1=CC2=CC(=C(C#N)C#N)CCC2CC1 (configuration not stated)	6%	0%	102*	7%[46.1 µM]	-234%	6%
FC(F)Oc1ccc(-n2cc(-c3ccc(Cl)cc3)[n+]3c2CCCCC3)cc1	-2%	1%	0	1%	-18%	14µM*

Source: PubChem BioAssay (National Center for Advancing Translational Sciences (NCATS))
